Compound activity (PubChem)
The full list was thinned out, with hits kept by preference.
LmPK inhibitor: LmPK (Leishmania mexicana) enzyme inhibition; Potency, µM (top dose mostly 57.5 µM), usual class: inhibitors; 0.37% of 290,000 active; Q27686; purified LmPK, Kinase-Glo ATP luminescence, 1 h
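Purified LmPK (0.1 nM) with 0.5 mM PEP and 0.1 mM ADP in imidazole buffer pH 7.2 with MgCl2/KCl, 1 h at room temperature. ATP formed was read by luciferase luminescence and normalized to no-enzyme and uninhibited controls.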
Tb PYK inh: inhibitors of Trypanosoma brucei pyruvate kinase | Q57TT1 | TbPYK enzyme, Kinase-Glo Plus ATP luminescence, 45 min | Potency, µM (series often up to 76.8 µM), usual class: inhibitors | 0.12% of 410,000 active | AID 624173; note: nearly all actives have a fitted effect of over 50% in size
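Activity of T. brucei pyruvate kinase was followed by Kinase-Glo Plus luminescence after the enzyme reacted 45 min at room temperature with 130 uM ADP (final) and substrate. Test compounds were added before ADP at multiple concentrations.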
Shiga toxin inh: inhibitors of Shiga toxin in Vero cells; 9.2% of 290,000 active; Vero cells, Shiga toxin protein synthesis inhibition reporter; AID 2315; inhibition, % at 38.7 µM; in the data active = inhibition mostly above about 28%, no sharp cut-off; inactive = mostly below about 43%
Sm TGR block: S. mansoni TGR enzyme inhibition; 3% of 360,000 active; Q962Y6; purified TGR, DTNB reduction, TNB absorbance 405 nm; Potency, µM (titrated, usually from 114 µM), actives largely listed as inhibitors; AID 485364; note: nearly all actives have a fitted effect of over 60% in size
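First, TGR (20 nM dispensed) and NADPH were mixed with compound. Second, a 15 min room-temperature incubation followed. Third, further NADPH and then DTNB were added to start the reaction. Finally, TNB absorbance was monitored kinetically.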
FBPA Giardia inh: Giardia lamblia aldolase inhibition | A8B2U2 | purified Giardia FBPA | Potency, µM (titrated, usually from 59.6 µM), most hits filed as inhibitors | 0.71% of 290,000 active | AID 2451; note: nearly all actives have a fitted effect of over 55% in size
Target sequence (A8B2U2 whole entry, looked up): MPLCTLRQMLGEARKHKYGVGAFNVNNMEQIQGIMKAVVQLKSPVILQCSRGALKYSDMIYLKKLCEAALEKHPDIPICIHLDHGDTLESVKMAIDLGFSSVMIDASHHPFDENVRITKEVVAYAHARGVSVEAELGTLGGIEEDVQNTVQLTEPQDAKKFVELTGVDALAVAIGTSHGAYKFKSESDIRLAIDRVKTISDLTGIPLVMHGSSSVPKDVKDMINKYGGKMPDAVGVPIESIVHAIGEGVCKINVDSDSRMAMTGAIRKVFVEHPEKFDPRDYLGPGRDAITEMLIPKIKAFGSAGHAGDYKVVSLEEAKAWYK
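40 nM FBPA preincubated 10 min at RT with compound (up to 57.5 uM final), then substrate plus GAPDH/TPI/NAD/arsenate coupling and diaphorase/resazurin added. Fluorescence read after 20 min at RT, 525/598 nm.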
CHX counter: counter-screen for Shiga toxin inhibitors: cycloheximide protein synthesis inhibition | cell reporter, cycloheximide protein synthesis inhibition counterscreen | max response, % | 12% of 300,000 active; in the data active = max response mostly above about 13%, no sharp cut-off; inactive = mostly below about 14%; note: read at 38.3 µM for the half of the compounds with a filed dose
A number is an active result; n = inactive; u = inconclusive; x = no result shown. Unless noted, calls come from the whole dose curve; as a rule, active = well fitted curve in the direction sought with a large enough effect; inconclusive = small, poorly fitted or top-dose-only effect, or another doubt; inactive = no such curve, though single readings can be large; an effect the other way counts as inactive or inconclusive.

SMILES	LmPK inhibitor	Tb PYK inh	Shiga toxin inh	Sm TGR block	FBPA Giardia inh	CHX counter
O=C1/C(=C/c2ccc(O)c(O)c2)Oc2ccccc21	x	x	77	x	u	35
CCn1nc(C)c(CNC(=O)CCc2nnc(-c3ccc(C(C)=O)s3)o2)c1C	n	n	n	x	n	n
O=C(CSc1nnc(-c2ccccc2Cl)o1)N1CCOCC1	n	n	93	n	n	36
O=C(CN1C(=O)COc2ccc(S(=O)(=O)N3CCCCCC3)cc21)Nc1cccc(Cl)c1	x	n	x	n	x	x
CCN(CC)c1ccc(NC(=O)COc2ccc(C#N)cc2)cc1S(=O)(=O)Nc1ccc(OC)cc1	n	n	n	n	n	n
Cc1ccc(C)c(C(=O)Cn2ncc(Cl)c(Cl)c2=O)c1	n	n	n	50µM	n	n
Cc1c(OCc2ccccc2)c(=O)ccn1Cc1ccccc1	n	n	n	n	n	11.1
Cc1cccc(OCC(=O)O/N=C(\N)c2ccccn2)c1	n	n	62.5	n	n	51.6
O=C(Nc1cccc2nsnc12)c1ccc2c(c1)OCCO2	u	n	108	n	n	30
COc1ccccc1C(c1nnnn1C(C)(C)C)N1CCN(C(=O)c2ccco2)CC1 (centres undefined)	n	n	n	n	n	n
C=CCNC(=S)Nc1ccc2cn[nH]c2c1	n	n	n	39.8µM	u	n
O=C1c2ccccc2C(=O)C1c1ccc(Br)cc1	n	n	88	n	n	19
O=C(CSc1ncc2c(n1)-c1cc(Cl)ccc1N(Cc1ccccc1F)S2(=O)=O)Nc1cccc(C(F)(F)F)c1	x	n	x	n	x	x
O=C(NCc1ccccc1Cl)c1ccc2c(c1)N(Cc1ccccc1)C(=O)CS2	x	n	x	n	x	x
Cc1ccc(CSCc2ccc(C(=O)NCCCN3CCOCC3)o2)cc1	n	n	n	n	n	16
CN(C)c1ccc(CNC(=O)c2sc3ncccc3c2-n2cccc2)cc1	x	n	x	n	x	x
CSc1cccc(NC(=O)CSc2ncccc2C(=O)Oc2cccc([N+](=O)[O-])c2)c1	n	n	n	n	n	17
COc1ccc(CNC(=O)c2ccc(NC(=O)C3=CSCCO3)cc2)cc1	n	n	71	n	x	28
COc1ccc(NC(=O)c2nc3nc(C)cc(C(F)F)n3n2)c(C)c1	x	n	x	n	x	x
Cc1cc(Oc2ccc(N)cn2)cc(C)c1Cl	n	n	n	39.8µM	n	n
CCOC(=O)c1sc(NC(=O)c2ccc(S(=O)(=O)N(C)C)cc2)cc1C	n	x	n	n	n	n
CCC/C(=N\NC(=O)C1CC1)c1ccccc1	x	n	x	x	x	x
c1csc(-c2nc3ccccn3c2NC2CCCCC2)c1	n	n	n	n	n	n
CC(C)Cn1c(SCC(=O)c2ccc(Cl)s2)nnc1-c1ccco1	n	n	n	u	n	32.9
Oc1ccc(O)c(/C(=N/Nc2ccccc2)c2ccccc2)c1	n	x	n	6.3µM	n	27
SMILES	LmPK inhibitor	Tb PYK inh	Shiga toxin inh	Sm TGR block	FBPA Giardia inh	CHX counter
CC1CCN(c2ccc(C(=O)NCCc3ccccc3)cn2)CC1	n	n	99	n	n	27
Cc1ccc(CNC(=O)C(=O)NCC(c2cccs2)S(=O)(=O)c2cccs2)cc1 (centres undefined)	x	n	x	22µM	x	x
COc1ccc(NCc2cc3cc(OC)ccc3[nH]c2=O)cc1	n	n	n	n	u	n
Cc1ccc(/C=N/n2c(C)nc3ccccc3c2=O)s1	n	x	92	n	n	40
Cc1cc(C)n(C(=O)c2sc3cc(F)ccc3c2Cl)n1	n	x	n	n	n	n
COC(=O)N1CCC[C@@]2(CCN(c3ccccn3)C2)C1	x	n	x	x	n	x
Cc1nonc1C(=O)N/N=C/c1cc2c(cc1Br)OCO2	n	n	n	n	n	28
O=C(CCC(=O)Nc1ccc(Br)cc1)N/N=C/c1ccccc1O	n	n	n	n	n	21
CCCn1cc(SCC(=O)NCc2ccco2)c2ccccc21	n	n	n	u	n	n
COc1ccc(CNC(=O)C2CC(c3ccc(OC)cc3)=NO2)cc1 (centres undefined)	n	n	n	n	n	n
c1nc2nc(Nc3ccc(N4CCOCC4)cc3)nc(NC3CCCCC3)c2[nH]1	x	x	n	x	n	n
O=C1c2ccccc2C(=O)N1CCCc1c[nH]c2ccc(Cl)cc12	n	n	n	n	n	14
Cc1cccc(NC(=O)Nc2cc(C)cc(C)n2)c1	n	n	148.3	x	n	64.5
S=C(Nc1ccc(-c2nc3ccccc3[nH]2)cc1)Nc1cccnc1	n	n	66	11µM	n	61
Cc1cccc(NC(=O)C2CC(=O)n3cnnc3S2)c1 (centres undefined)	n	n	n	0.4µM	u	n
COc1ccccc1NC(=O)c1cnc(SCC(=O)N2CCOCC2)n(C)c1=O	x	n	x	n	x	x
Cc1cc(C)c2c(=O)c3c(oc2c1)C(=O)N(Cc1ccc(F)cc1)C3c1cccc(O)c1 (centres undefined)	x	n	x	n	x	x
CCOc1cc(N2CCOCC2)c(OCC)cc1NC(=O)COC(=O)CCn1c(C)csc1=O	x	n	x	n	x	x
O=C(N/N=C/c1cn(Cc2ccccc2)c2ccccc12)c1ccncc1	n	n	n	n	n	n
O=C(CCNC(=O)c1ccco1)NCc1ccc(F)cc1	x	n	x	x	x	x
CC(C)(C)OC(=O)NCCCCC1=CC2=CC(=O)C(C)(OC(=O)C3CCCC3)C(=O)C2=CO1 (centres undefined)	x	x	x	x	n	x
Cc1ccc(NC(=S)Nc2ccc3[nH]c(=O)[nH]c3c2)cc1C	n	n	n	n	n	n
COc1ccccc1NC(=O)c1c(N=Cc2c(O)ccc3ccccc23)cnn1C	n	n	n	50.1µM	u	n
Cc1ccc(-c2csc(NC(=O)c3ccc(F)cc3)c2C(=O)O)cc1	n	n	94	n	n	40
Cc1cc(OCCn2ccnc2)cc(C)c1Cl	n	n	n	n	n	n
CCCc1cc(=O)n2[nH]c(-c3ccc(C)cc3)cc2n1	n	n	73	n	n	39
O=C(COC(=O)CCC(=O)c1ccc(F)cc1)NCc1ccc(Cl)cc1	x	n	x	x	x	x
